About 83,000 compounds went through this panel and 20% of them were active in at least one assay; those are over-represented in the sample as a whole.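 A percent growth of 40 corresponds to 60% growth inhibition; 0 means no net growth; -100 means all cells died. Active threshold: below 10.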 Values without a mark were called inactive. Activity calls are given as the source filed them.
Columns and labels:
Assay in all cases: NCI-60 one-dose screen, 48 h (100 = growth as untreated, 0 = no growth, -100 = all killed)
Settings in all cases: 10 µM unless noted
NCI-H23 lung = tested on: NCI-H23 lung
NCI-H226 lung = tested on: NCI-H226 lung
NCI-H322M lung = tested on: NCI-H322M lung
NCI-H460 lung = tested on: NCI-H460 lung
HOP-92 NSCLC = tested on: HOP-92 NSCLC
786-0 renal = tested on: 786-0 renal
COLO 205 colon = tested on: COLO 205 colon
DU-145 prostate = tested on: DU-145 prostate
K-562 leukemia = tested on: K-562 leukemia
MALME-3M melanoma = tested on: MALME-3M melanoma
MDA-MB-231 breast = tested on: MDA-MB-231 breast
RXF 393 renal = tested on: RXF 393 renal
SF-268 CNS = tested on: SF-268 CNS
SF-295 CNS = tested on: SF-295 CNS
SF-539 CNS = tested on: SF-539 CNS
M14 melanoma = tested on: M14 melanoma
A549/ATCC NSCLC = tested on: A549/ATCC NSCLC
UACC-257 melanoma = tested on: UACC-257 melanoma
NCI-H522 lung = tested on: NCI-H522 lung

With CC(C)(C)c1cc(C[P+](c2ccccc2)(c2ccccc2)c2ccccc2)cc(C(C)(C)C)c1O the growth (NCI-H23 lung) was -6.21% (active), the growth (NCI-H226 lung) was 32.3% and the growth (NCI-H322M lung) was -9.5% (active). The growth (NCI-H460 lung) was 3.54% (active), the growth (HOP-92 NSCLC) was -32.6% (active) and the growth (786-0 renal) was 8.5% (active). The growth (COLO 205 colon) was -92.6% (active), the growth (DU-145 prostate) was 20.5% and the growth (K-562 leukemia) was 3.48% (active). The growth (MALME-3M melanoma) was -18.1% (active), the growth (MDA-MB-231 breast) was 27.9% and the growth (RXF 393 renal) was 11.7%. The growth (SF-268 CNS) was 19.4%, the growth (SF-295 CNS) was -3.88% (active) and the growth (SF-539 CNS) was 3.24% (active). It also gave a growth (M14 melanoma) of 11.7%.

With COc1cc(OC)cc(-c2ccc(-c3ccc(C(=N)N)s3)s2)c1 the growth (NCI-H23 lung) was -75.7% (active), the growth (NCI-H226 lung) was -65.3% (active) and the growth (NCI-H322M lung) was -86.7% (active). The growth (NCI-H460 lung) was -71.6% (active), the growth (HOP-92 NSCLC) was -71% (active) and the growth (786-0 renal) was -80.4% (active). The growth (COLO 205 colon) was -78.1% (active), the growth (DU-145 prostate) was -74.2% (active) and the growth (K-562 leukemia) was -35.7% (active). The growth (MALME-3M melanoma) was -73.8% (active), the growth (MDA-MB-231 breast) was -80.5% (active) and the growth (RXF 393 renal) was -73.9% (active). The growth (SF-268 CNS) was -76.5% (active), the growth (SF-295 CNS) was -78.5% (active) and the growth (SF-539 CNS) was -92.2% (active). The growth (M14 melanoma) was -88.2% (active).

For Cc1cccc(N=NC(=S)NNc2cccc(C)c2)c1, the growth (NCI-H23 lung) was 102%, the growth (NCI-H226 lung) was 101% and the growth (NCI-H322M lung) was 101%. The growth (NCI-H460 lung) was 112%, the growth (A549/ATCC NSCLC) was 105% and the growth (786-0 renal) was 111%. It also gave a growth (COLO 205 colon) of 116%, a growth (DU-145 prostate) of 122% and a growth (K-562 leukemia) of 105%. It also gave a growth (MALME-3M melanoma) of 108%, a growth (MDA-MB-231 breast) of 93.5% and a growth (RXF 393 renal) of 115%. The growth (SF-268 CNS) was 135%, the growth (SF-295 CNS) was 104% and the growth (SF-539 CNS) was 108%. For the same molecule, the growth (UACC-257 melanoma) was 105% and the growth (M14 melanoma) was 108%.

For OC(COCc1ccccc1)COCc1ccccc1, the growth (NCI-H23 lung) was 110%, the growth (NCI-H226 lung) was 106% and the growth (NCI-H322M lung) was 112%. It also gave a growth (NCI-H460 lung) of 112%, a growth (NCI-H522 lung) of 100% and a growth (A549/ATCC NSCLC) of 99.9%. The growth (786-0 renal) was 108%, the growth (COLO 205 colon) was 110% and the growth (DU-145 prostate) was 122%. For the same molecule, the growth (K-562 leukemia) was 99.3%, the growth (MALME-3M melanoma) was 105% and the growth (MDA-MB-231 breast) was 108%. The growth (RXF 393 renal) was 119%, the growth (SF-268 CNS) was 115% and the growth (SF-295 CNS) was 108%. For the same molecule, the growth (SF-539 CNS) was 110%, the growth (UACC-257 melanoma) was 97.9% and the growth (M14 melanoma) was 103%.

For N=c1nc(N2CCCCC2)cc(N)n1O, the growth (NCI-H23 lung) was 115%, the growth (NCI-H226 lung) was 92.7% and the growth (NCI-H322M lung) was 126%. The growth (NCI-H460 lung) was 113%, the growth (NCI-H522 lung) was 103% and the growth (A549/ATCC NSCLC) was 103%. The growth (786-0 renal) was 117%, the growth (COLO 205 colon) was 106% and the growth (DU-145 prostate) was 114%. The growth (K-562 leukemia) was 116%, the growth (MALME-3M melanoma) was 145% and the growth (MDA-MB-231 breast) was 108%. The growth (RXF 393 renal) was 108%, the growth (SF-268 CNS) was 109% and the growth (SF-295 CNS) was 103%. It also gave a growth (SF-539 CNS) of 116%, a growth (UACC-257 melanoma) of 99.8% and a growth (M14 melanoma) of 123%.

COc1cccc(/C(C)=N/NC(=O)CSc2nc3ccccc3c(=O)n2CCc2ccc(S(N)(=O)=O)cc2)c1 gave a growth (NCI-H23 lung) of 31.6%, a growth (NCI-H226 lung) of 89.1% and a growth (NCI-H322M lung) of 58.2%. For the same molecule, the growth (NCI-H460 lung) was -53.2% (active), the growth (NCI-H522 lung) was 42.2% and the growth (A549/ATCC NSCLC) was 15.6%. For the same molecule, the growth (786-0 renal) was -26.9% (active), the growth (COLO 205 colon) was 42.9% and the growth (DU-145 prostate) was 18.4%. The growth (K-562 leukemia) was 32%, the growth (MALME-3M melanoma) was -15.2% (active) and the growth (MDA-MB-231 breast) was -25.5% (active). It also gave a growth (RXF 393 renal) of 57.9%, a growth (SF-268 CNS) of 36.1% and a growth (SF-295 CNS) of 44%. For the same molecule, the growth (SF-539 CNS) was -18.1% (active), the growth (UACC-257 melanoma) was 45.2% and the growth (M14 melanoma) was 27.3%.

In the case of CCSCC1CC(O)(c2ccccc2)C(c2ccccc2)C(c2ccc(F)cc2)O1 (stereo unspecified), the growth (NCI-H23 lung) is reported as -6.5% (active), the growth (NCI-H226 lung) is reported as -4.42% (active) and the growth (NCI-H322M lung) is reported as 3.59% (active). For the same molecule, the growth (NCI-H460 lung) was -16.3% (active), the growth (NCI-H522 lung) was 10.6% and the growth (A549/ATCC NSCLC) was 3.27% (active). The growth (786-0 renal) was -49.5% (active), the growth (COLO 205 colon) was -70.2% (active) and the growth (DU-145 prostate) was 3.1% (active). The growth (K-562 leukemia) was 7.77% (active), the growth (MALME-3M melanoma) was -37.6% (active) and the growth (MDA-MB-231 breast) was -8.82% (active). The growth (RXF 393 renal) was -12.4% (active), the growth (SF-268 CNS) was 1.85% (active) and the growth (SF-295 CNS) was -22.4% (active). The growth (SF-539 CNS) was 4.38% (active), the growth (UACC-257 melanoma) was 4.92% (active) and the growth (M14 melanoma) was -45.8% (active).

COc1cc(C2CC(c3ccc(C)cc3)=NN2C=O)ccc1Oc1ccnc2cc(Cl)ccc12 (stereo unspecified) was tested, and the growth (NCI-H23 lung) was 58.6%, the growth (NCI-H226 lung) was 49.1% and the growth (NCI-H322M lung) was 91.1%. It also gave a growth (NCI-H460 lung) of 62.7%, a growth (NCI-H522 lung) of 28.3% and a growth (A549/ATCC NSCLC) of 67.8%. For the same molecule, the growth (786-0 renal) was 18%, the growth (COLO 205 colon) was 108% and the growth (DU-145 prostate) was 89%. It also gave a growth (K-562 leukemia) of 109%, a growth (MALME-3M melanoma) of 98% and a growth (MDA-MB-231 breast) of 36.1%. For the same molecule, the growth (RXF 393 renal) was 0.362% (active), the growth (SF-268 CNS) was 16.3% and the growth (SF-295 CNS) was 1.79% (active). The growth (SF-539 CNS) was 4.72% (active), the growth (UACC-257 melanoma) was 103% and the growth (M14 melanoma) was 106%.

For COc1ccc(/C=C/C(=O)CCC(=O)O)cc1OC, the growth (NCI-H23 lung) was 109%, the growth (NCI-H226 lung) was 102% and the growth (NCI-H322M lung) was 97.4%. It also gave a growth (NCI-H460 lung) of 111%, a growth (NCI-H522 lung) of 93.2% and a growth (A549/ATCC NSCLC) of 103%. The growth (786-0 renal) was 95.3%, the growth (COLO 205 colon) was 106% and the growth (DU-145 prostate) was 111%. It also gave a growth (MALME-3M melanoma) of 102%, a growth (MDA-MB-231 breast) of 119% and a growth (RXF 393 renal) of 116%. It also gave a growth (SF-268 CNS) of 107%, a growth (SF-295 CNS) of 104% and a growth (SF-539 CNS) of 101%. The growth (UACC-257 melanoma) was 105% and the growth (M14 melanoma) was 101%.

Reference: PubChem BioAssay (NCI)
